Hits are enriched below; roughly 2.6% of the tested compounds scored in any of these assays.
Cruzain Triton: cruzain (T. cruzi) inhibition with detergent. P25779. purified cruzain, Z-FR-AMC fluorescence, 0.01% Triton. Potency, µM, hits mostly inhibitors. 200,000 tested, 0.43% active; further: nearly all actives have a fitted effect of over 40% in size
Target sequence (P25779 123-467 limits assumed): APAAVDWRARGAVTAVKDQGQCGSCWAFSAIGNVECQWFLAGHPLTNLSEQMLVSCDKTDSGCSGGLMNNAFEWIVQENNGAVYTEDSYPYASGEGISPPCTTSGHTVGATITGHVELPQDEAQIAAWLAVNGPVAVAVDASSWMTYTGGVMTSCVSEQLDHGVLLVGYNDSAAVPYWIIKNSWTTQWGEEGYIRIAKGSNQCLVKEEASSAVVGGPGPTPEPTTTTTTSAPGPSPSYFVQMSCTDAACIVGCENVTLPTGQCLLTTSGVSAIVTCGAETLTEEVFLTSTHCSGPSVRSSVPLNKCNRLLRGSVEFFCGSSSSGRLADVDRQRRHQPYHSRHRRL
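Sodium acetate buffer (100 mM, pH 5.5) containing 5 mM DTT and 0.01% Triton X-100 hosted 1.5 nM cruzain and test compound for 15 min at room temperature. Cleavage of 2 uM Z-FR-AMC was then tracked by fluorescence.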
Cruzain noTriton: blocks cruzain activity in detergent-free assay; P25779; purified cruzain, Z-FR-AMC fluorescence, no detergent; Potency, µM, usual class: inhibitors; 200,000 tested, 2.3% active; AID 1476; further: nearly all actives have a fitted effect of over 40% in size
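Detergent-free condition (0.00005% Triton X-100) in acetate buffer pH 5.5 with DTT. 1.5 nM enzyme and compound were pre-mixed 15 min, then 2 uM Z-FR-AMC substrate added; reaction progress from fluorescence change between first and third reads (60 s).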
Large screens that a line does not name were inactive. The call rests on the fitted dose curve; in most records, active means well fitted curve in the direction sought with a large enough effect; inconclusive means small, poorly fitted or top-dose-only effect, or another doubt; inactive means no such curve, though single readings can be large; an effect the other way counts as inactive or inconclusive.

CCN(CC)C(=O)C(C)N(C#N)c1nc(SC)nc(N(C)C)n1 (stereo not drawn)	none
Cc1ccc(C)c(CN2C(=O)C3(OCCCO3)c3ccccc32)c1	none
O=C(Nc1ccccc1Cl)N1CCC2(CC1)Oc1ccccc1C(=O)N2Cc1ccc(F)cc1	none
N#C/C(C(=O)NCc1ccccc1)=C1/N=C(NC(=O)c2cccs2)c2ccccc21	Cruzain noTriton 25.1µM
Cn1cc(/C=C2\SC(=S)N(NC(=O)c3ccccc3Cl)C2=O)c2ccccc21	Cruzain noTriton 10µM
Cc1ccc(NC(=O)Cc2nnc(SCC(=O)c3ccc(Br)cc3)n2C)cc1Cl	Cruzain noTriton 12.6µM
Cc1cc(NC(=O)CCCn2c(C)c3cnn(-c4ccccc4)c(=O)c3c2C)ccc1Br	none
O=C(CN1CCOCC1)N/N=C/c1cc2ccccc2nc1Cl	none
COc1cccc(NC(=O)CSc2nnc(COc3ccc4c(c3)CCCC4)o2)c1	none
Cc1ccccc1NC(=O)Cc1nnc(SCC(=O)c2ccc(Br)cc2)n1C	none
CC(=O)c1ccc(NC(=O)CCc2c(C)nn(-c3ccc4nnc(C)n4n3)c2C)cc1	none
CC(Oc1ccc(F)cc1)C(=O)Nc1cc(-c2ccc(F)c(F)c2)no1 (stereo not drawn)	none
Cc1cc(C)c(NC(=O)CSc2n[nH]c(-c3ccccc3Cl)n2)c(C)c1	none
Cc1ccc(OCc2nnc(SCC(=O)Nc3nccs3)n2-c2ccccc2)cc1C	none
CCCSCCCNC(=O)C1CCN(c2nc3ccccc3nc2C(F)(F)F)CC1	none
CC(C)[C@H](NC(=O)OCc1ccccc1)C(=O)N[C@H](C=O)Cc1ccccc1	Cruzain Triton 0.0316µM, Cruzain noTriton 0.0316µM
CCOC(=O)c1c(C)c(C(=O)NCCc2ccc(OC)cc2)c(C)n1C	none
COc1cccc(N2CC(C(=O)Nc3nnc(SCC(=O)c4ccccc4)s3)CC2=O)c1 (stereo not drawn)	none
O=C(NCc1cccc(Cl)c1)c1cc2ccc3cccnc3c2[nH]1	none
COc1cc(/C=N/NC(=O)COc2c(C)cc([N+](=O)[O-])cc2C)ccc1OC(=O)c1ccccc1Br	Cruzain noTriton 10µM
CCOc1ccc(C(=O)Nc2cccc(-c3cc4ccccc4oc3=O)c2)cc1[N+](=O)[O-]	Cruzain noTriton inconclusive
COC(=O)N[C@@H](c1cccc(C)c1)[C@@H](C)[N+](=O)[O-]	none
COc1ccccc1Nc1nc(-c2ccc(F)cc2)c2c(n1)-c1ccccc1OC2	Cruzain noTriton 10µM
O=C1c2ccccc2-c2onc3c(Oc4ccccc4)cc(O)c1c23	Cruzain noTriton 20µM
Cc1cc2nc(-c3ccc(Cl)cc3)cc(C(F)(F)F)n2n1	none
O=C(NCCc1ccccc1)c1ccc(=O)oc1	none
N#C/C(=C\c1cccs1)C(=O)NCc1ccccc1	none
O=C1OCCN1C(=O)[C@H]1[C@H](c2ccc(F)cc2)C(c2ccc(F)cc2)=NN1c1ccccc1	Cruzain noTriton inconclusive
CCn1ccc2c(OCC(=O)Nc3ccccc3C(F)(F)F)cccc2c1=O	none
CCOc1ccc(N(CC)S(=O)(=O)N2CCCC(C(=O)NCc3ccccc3Cl)C2)cc1 (stereo not drawn)	none
Cc1ccc(Cl)cc1Nc1nc(-c2sc(NC(=O)c3ccccc3)nc2C)cs1	Cruzain noTriton 6.3µM
CN(C)Cc1c(O)c(Cl)cc2c3c(c(=O)oc12)CCCC3	Cruzain Triton inconclusive, Cruzain noTriton 13µM
O=C(CSc1ccccc1)Nc1nnc(COc2ccc(Cl)cc2)s1	none
COC(=O)CNC(=O)C1CCN(C(=O)OCc2ccccc2)CC1	none
COc1ccc(-c2cc(C(F)F)nn2-c2ccc(S(N)(=O)=O)cc2)cc1F	none
CC(=O)c1cccc(NC(=O)COC(=O)[C@@H](NC(=O)OCc2ccccc2)C(C)C)c1	Cruzain Triton 15.8µM, Cruzain noTriton 25.1µM
O=C1CC(=C(c2ccccc2)c2ccccc2)C(=O)N1CCCN1CCN(c2cccc(Cl)c2)CC1	Cruzain noTriton inconclusive
COc1ccc(/C=N/Nc2nc(-c3cccc(S(=O)(=O)N4CCCC4)c3)cs2)cc1OC	none
O=c1c(-c2ccc(F)cc2)nc2cnc(Nc3ccccc3)nc2n1Cc1cccs1	none
O=C(NC(=S)NNS(=O)(=O)c1ccccc1)c1ccc([N+](=O)[O-])cc1	Cruzain Triton inconclusive, Cruzain noTriton 10µM
Cc1nc2sc(C(N)=O)c(N)c2c(-c2ccc(Br)cc2)c1C(=O)Nc1ccc(Cl)cc1	Cruzain noTriton inconclusive
NC(=O)CSc1ncc2c(n1)-c1ccccc1N(Cc1ccccc1)S2(=O)=O	none
Brc1cc2c(cc1/C=N/Nc1nc3ccccc3s1)OCO2	Cruzain noTriton 20µM
COc1cc(-c2cccs2)cc(=O)c2c(C)oc(C)c12	Cruzain noTriton 20µM
COC(=O)C1(C(=O)OC)CC2=CC(CC2=O)Cc2ccccc2[C@@H]1C[N+](=O)[O-] (stereo partly drawn)	none
